High-throughput results from PubChem BioAssay.
Tau ThT inhib: tau fibrillization inhibition (ThT binding); P10636; recombinant tau K18 P301L, heparin-induced fibrillization, ThT fluorescence; Potency, µM (doses to about 57.4 µM), hits mostly inhibitors; 2.1% of 270,000 active; also: nearly all actives have a fitted effect of over 55% in size
Target sequence (P10636 561-689 P618L limits assumed): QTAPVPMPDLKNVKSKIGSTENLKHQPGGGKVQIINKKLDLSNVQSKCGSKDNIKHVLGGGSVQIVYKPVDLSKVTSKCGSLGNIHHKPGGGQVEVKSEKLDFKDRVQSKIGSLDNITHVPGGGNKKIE
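Recombinant human tau K18 fragment […] carrying P301L, 15 uM unlabeled plus 0.24 uM Alexa 594-labeled, was fibrillized with 20 uM heparin in 100 mM sodium acetate pH 7 for 6 hr at 37 C; 30 uM ThT fluorescence read after 1 hr.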
Tau fibril FP: tau fibrillization inhibition (FP). P10636. K18 P301L tau heparin fibrillization, Alexa594 FP, 6 h. Potency, µM (series often up to 57.7 µM), most hits filed as inhibitors. 0.39% of 280,000 active. AID 1468; also: nearly all actives have a fitted effect of over 55% in size
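Compound effects on tau fibrillization are measured by Alexa 594 fluorescence polarization (ex 555, em 632 nm). K18 P301L tau is used at 15 uM with 0.24 uM labeled tracer, and 20 uM heparin induces aggregation over 6 hr at 37 C.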
Tau fluor counter: counter-screen for tau fibril formation inhibitors; tau K18 P301L (four-repeat tau fragment) Alexa594 fluorescence, heparin fibrillization; Potency, µM (doses to about 57.7 µM); 0.93% of 280,000 active; AID 1463; also: nearly all actives have a fitted effect of over 55% in size
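Human K18 P301L tau (15 uM unlabeled plus 0.24 uM Alexa 594-labeled, final) in 100 mM sodium acetate pH 7 was mixed with compound and 20 uM heparin and incubated 6 hr at 37 C.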
TRb SRC2 PPI: inhibitors of human thyroid hormone receptor beta-SRC2 interaction; 0.065% of 280,000 active; Potency, µM (series often up to 106 µM), usual class: inhibitors; TRbeta-SRC2 peptide binding, fluorescence polarization; receptor liganded with 1 µM T3; also: nearly all actives have a fitted effect of over 50% in size
Target sequence (P10828 whole entry, looked up): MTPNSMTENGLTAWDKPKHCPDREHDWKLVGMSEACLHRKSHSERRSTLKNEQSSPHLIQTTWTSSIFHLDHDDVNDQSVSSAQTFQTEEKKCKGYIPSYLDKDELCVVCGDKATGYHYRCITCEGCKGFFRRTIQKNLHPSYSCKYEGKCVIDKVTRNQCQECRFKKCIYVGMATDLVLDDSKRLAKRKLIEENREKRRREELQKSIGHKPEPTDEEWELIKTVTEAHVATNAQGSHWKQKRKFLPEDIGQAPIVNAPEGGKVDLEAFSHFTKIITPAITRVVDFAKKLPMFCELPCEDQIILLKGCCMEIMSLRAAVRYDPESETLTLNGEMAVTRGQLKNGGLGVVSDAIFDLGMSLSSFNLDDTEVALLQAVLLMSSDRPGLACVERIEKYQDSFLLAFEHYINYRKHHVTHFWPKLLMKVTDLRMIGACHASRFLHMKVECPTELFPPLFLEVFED
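Polarization signal, normalized between peptide-alone and full complex controls, measured compound effects on T3-liganded human TRb LBD (0.6 uM) binding 20 nM Texas Red SRC2 peptide after 5 hr.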
TexasRed fluor: alters Texas Red total fluorescence, flagging assay interference. AID 1479. TRb/SRC2 Texas Red total fluorescence interference. 0.29% of 280,000 active. Potency, µM (doses to about 106 µM); active = well fitted curve in either direction with a large enough effect; inconclusive = small, poorly fitted or top-dose-only effect
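Human TRβ ligand-binding domain (0.6 uM) and Texas Red SRC2 peptide (20 nM) in Tris buffer with 1 uM T3 and 5% DMSO were incubated with pinned compound for 5 hr at ambient temperature. Total fluorescence was computed as S + 2P (555/632 nm).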
RGS12 GoLoco inh: blocks human Gai1 binding to RGS12 GoLoco peptide, red readout; Potency, µM (doses to about 61.6 µM), most hits filed as inhibitors; 0.44% of 230,000 active; Gai1:RGS12 GoLoco peptide FP, rhodamine, 10 min; active = well fitted inhibition curve with a large enough effect, not every such curve was filed as active; inactive = no such curve, though single readings can be large or run the other way; also: nearly all actives have a fitted effect of over 30% in size
Of the large screens only hits and unclear results are named; the others gave an inactive call; [ ] = dose if it differs, or a comment. Most compounds without a hit are left out; they make up all but 3.2% or so of the library. Unless noted, calls follow the shape of the dose curve; as a rule, active = well fitted curve in the direction sought with a large enough effect; inconclusive = small, poorly fitted or top-dose-only effect, or another doubt; inactive = no such curve, though single readings can be large; an effect the other way counts as inactive or inconclusive.

COc1ccc(C(=O)C2C3C4COC(O4)C(=O)C3C3C=Cc4ccccc4N32)c(OC)c1 (stereo unspecified)	Tau ThT inhib 20µM, Tau fibril FP 11µM, Tau fluor counter 20µM[fluorescent], TRb SRC2 PPI 7.1µM, TexasRed fluor 22µM[fluorescent]
CCN(CC)S(=O)(=O)c1ccc2c(c1)N(CC(=O)N1CCN(c3cccc(C)c3)C(C)C1)C(=O)CO2 (stereo unspecified)	none (no result: RGS12 GoLoco inh)
CCCCCCCCCCCC[N+](C)(C)[O-]	none (no result: Tau ThT inhib, Tau fibril FP, Tau fluor counter, RGS12 GoLoco inh)
CCOCCCNC1=C(Cl)C(=O)c2ccccc2C1=O	Tau ThT inhib 16µM, Tau fibril FP inconclusive, Tau fluor counter inconclusive, RGS12 GoLoco inh 3.2µM
CN1CCc2cc3c(cc2C(=O)Cc2ccc4c(c2C1)OCO4)OCO3	none
COc1ccc(NC(=O)C(Cl)=C(Cl)Cl)cn1	none
Cc1cc(Nc2cccc(Cl)c2)nc2ccc(NC(=O)c3cccc(N(C)C)c3)cc12	Tau ThT inhib inconclusive, Tau fluor counter 4.5µM[quencher] (no result: RGS12 GoLoco inh)
CC(=O)NC(c1ccccc1)c1cc([N+](=O)[O-])c2cccnc2c1O (stereo unspecified)	Tau ThT inhib 10µM, Tau fibril FP inconclusive
Cc1cc(Nc2cccc(C(F)(F)F)c2)nc2ccc(NC(=O)c3ccc(N(C)C)cc3)cc12	Tau ThT inhib 3.5µM, Tau fluor counter 3.5µM[quencher] (no result: RGS12 GoLoco inh)
C(=N\Nc1nncc2ccccc12)/c1ccccc1	Tau ThT inhib inconclusive
N#C/C(=C\Nc1ccccc1O)c1nc2ccccc2o1	Tau ThT inhib inconclusive, Tau fibril FP inconclusive, Tau fluor counter 17.8µM[quencher]
CCC(=O)NC(c1ccccc1OC)c1ccc2cccnc2c1O (stereo unspecified)	none
O=C(Nc1ccc(Cl)cc1)Nc1cccc2nsnc12	Tau ThT inhib inconclusive, Tau fibril FP 14.1µM, Tau fluor counter inconclusive
COC(=O)[C@H](C)[C@H](CC(C)C)NC(=O)[C@H](C)[C@H](CC(C)C)NC(=O)c1ccccn1	none (no result: Tau ThT inhib, Tau fibril FP, Tau fluor counter, RGS12 GoLoco inh)
Cc1ccc(C)c(CSC2=NC(C)(C)Nc3ccccc32)c1	Tau ThT inhib inconclusive, Tau fluor counter 11.2µM[quencher] (no result: RGS12 GoLoco inh)
Cc1nc2c(-c3ccc(F)cc3)c(C)nn2c(C)c1CCC(=O)Nc1ccccc1	none
CCOc1cc(CNS(=O)(=O)c2ccc3c(c2)CC(=O)N3C)cc(OCC)c1OCC	TexasRed fluor 18µM[quencher] (no result: RGS12 GoLoco inh)
C/C(=C\C[Si](C)(C)C)CC[C@H](O)C1=CCCCC1=O	none
CCOC(=O)N1CCc2c(sc3c2C(=O)NC(c2ccc(C(=O)OC)cc2)N3)C1 (stereo unspecified)	Tau ThT inhib inconclusive (no result: RGS12 GoLoco inh)
COc1cc(/C=N/Nc2ccc3ccccc3c2)ccc1OC(=O)c1ccco1	Tau ThT inhib 13µM, Tau fluor counter 13µM[quencher]
CC[C@H](C)[C@@H]1NC(=O)c2cc([N+](=O)[O-])cc(I)c2NCC[C@@H](C(N)=O)NC(=O)[C@H](CCCN=C(N)N)NC1=O	none
Cc1cc(=O)c2c(O)cc(O)c(C)c2o1	Tau ThT inhib 25.1µM, Tau fibril FP inconclusive, Tau fluor counter 28.2µM[quencher]
COCC1=C2c3ccccc3[C@H](C[N+](=O)[O-])C(C(=O)OC)(C(=O)OC)C[C@@H]2n2c(=O)n(-c3ccccc3)c(=O)n2C1	Tau fibril FP inconclusive
CCOc1ccc(NS(=O)(=O)c2ccc3[nH]cc(C(=O)NCc4ccco4)c(=O)c3c2)cc1	Tau fibril FP 16µM, Tau fluor counter inconclusive (no result: RGS12 GoLoco inh)
CCCOC(=O)c1cccc(Nc2nc(CCC)cc(=O)[nH]2)c1	Tau fibril FP 22.4µM, Tau fluor counter inconclusive, TexasRed fluor inconclusive (no result: RGS12 GoLoco inh)
Fc1cccc2sc(Nc3nnc(-c4ccco4)o3)nc12	Tau ThT inhib 12.6µM
CCOC(=O)[C@]1(C(NC(=O)OC)c2ccccc2)CCCC1=O (stereo partly specified)	none (no result: RGS12 GoLoco inh)
CCCCCCn1c(=O)[nH]c2nc3cc(N)ccc3nc2c1=O	Tau ThT inhib 28µM, Tau fibril FP inconclusive, Tau fluor counter inconclusive (no result: RGS12 GoLoco inh)
C=CCN1C(=O)/C(=C/c2ccc(OC(C)=O)c(OCC)c2[N+](=O)[O-])SC1=S	none
O=C(O)c1cccc(S(=O)(=O)Nc2ccc([N+](=O)[O-])cc2O)c1	Tau fibril FP inconclusive
COc1c(C)cccc1C(=O)NC(=S)Nc1cccc2nsnc12	Tau ThT inhib 25µM, Tau fibril FP inconclusive
CCCCNc1cc(C)nc(NCc2ccccc2)n1	none
CCOC(=O)OCC1OC(c2ccccc2)C=CC1Oc1ccc(F)cc1C (stereo unspecified)	TexasRed fluor inconclusive (no result: RGS12 GoLoco inh)
Cc1cccc(Oc2cc(NC(=O)c3ccccc3)cc([N+](=O)[O-])c2)c1	Tau fluor counter 7.08µM[quencher]
Cc1ccc(NC2=C(NCCO)C(=O)c3ccccc3C2=O)cc1	Tau ThT inhib 22µM, Tau fibril FP inconclusive, Tau fluor counter inconclusive
COc1ccc(OC)c(Nc2ccc(Nc3cc(OC)ccc3OC)nn2)c1	Tau ThT inhib inconclusive, Tau fibril FP inconclusive, Tau fluor counter 12.6µM[quencher]
COc1ccc2c(c1)[nH]c1c(=O)n(N)cnc12	none
CC[N+](CC)(CC)CCOc1ccc(/C=C\c2ccccc2)cc1	none
COc1ccc(-c2ccc(F)cc2)cc1C1C2C=CCC(C)C2C(=O)N1Cc1ccccc1 (stereo unspecified)	none (no result: Tau ThT inhib, Tau fibril FP, Tau fluor counter, RGS12 GoLoco inh)
CC(=O)CC(=O)Nc1ccc(C)cc1C	none (no result: Tau ThT inhib, Tau fibril FP, Tau fluor counter, RGS12 GoLoco inh)
Cc1ccc(C2=N/C(=C\c3c(C)nn(-c4ccccc4)c3N3CCCC3)C(=O)O2)cc1	Tau ThT inhib 12.6µM
COc1ccc(Cl)cc1C(Nc1cccnc1)c1ccc2cccnc2c1O (stereo unspecified)	Tau ThT inhib 28µM, Tau fibril FP inconclusive
Cc1ccc([C@@H]2C3COCC=C3C(C#N)=C(N)C2(C#N)C#N)o1 (stereo partly specified)	Tau ThT inhib 25µM, Tau fibril FP inconclusive
CCCc1cc(=O)c2c(O)ccc(OC)c2o1	none
CC[C@H](C)[C@H](NC(=O)[C@H](CC(=O)O)NC(=O)[C@H](CC(C)C)NC(=O)[C@H](Cc1cnc[nH]1)NC(=O)[C@H](C)NC(=O)[C@H](Cc1ccccc1)NC(=O)[C@H](Cc1ccc(O)cc1)NC(=O)[C@@H](NC(=O)[C@H](C)NC(=O)[C@H](CCC(=O)O)NC(=O)[C@H](CCC(=O)O)NC(=O)[C@H](CC(=O)O)NC(=O)CCC(=O)O)C(C)C)C(=O)N[C@H](C(=O)N[C@@H](Cc1c[nH]c2ccccc12)C(=O)O)[C@@H](C)CC	none (no result: Tau ThT inhib, Tau fibril FP, Tau fluor counter, RGS12 GoLoco inh)
COc1cc2c(cc1NC(=O)Nc1ccccc1)oc1ccccc12	Tau fluor counter 7.1µM[quencher]
C[C@H](C(=O)O)c1ccc2cc(O)ccc2c1	none (no result: Tau ThT inhib, Tau fibril FP, Tau fluor counter, RGS12 GoLoco inh)
N#CCCn1nc(-c2ccccc2)cc1Nc1ccccc1NC(=O)C(F)(F)F	none
CCCNc1c(F)c(F)c2c(C)c3ccccc3nc2c1F	Tau ThT inhib 14.1µM, RGS12 GoLoco inh 28.2µM
CC(=O)Nc1cccc(C(=O)/C=C/c2ccc(N(C)C)cc2)c1	Tau ThT inhib 25µM, Tau fluor counter 16µM[quencher]
Cc1o[nH]c(=O)c1CCC(N)C(=O)O (stereo unspecified)	none
COC1=C(Nc2ccccc2OC)C(=O)c2ccccc2C1=O	Tau ThT inhib inconclusive, Tau fibril FP inconclusive, Tau fluor counter inconclusive
